The text below walks through data of PubChem BioAssay (NCI).

A short description of the assay: NCI Yeast Anticancer Drug Screen. Data for the sgs1 strain (AID 173).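 Further: 0% = growth of vehicle-only control cultures.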 As to conditions: S. cerevisiae sgs1 mutant, hits give high values. On the procedure: Growth inhibition of yeast strains with defined genetic alterations is measured as a screen for potential anti-cancer activity. Selected strains with alterations in DNA damage repair or cell cycle control were exposed to compounds and growth inhibition was measured relative to vehicle treated controls. The strain used in this assay is sgs1

About 79,000 compounds went through this panel and 15% of them were active in at least one assay; those are over-represented in the sample as a whole. Values without a mark were called inactive. Calls of active or inactive are those of the source. No stated cut-off is given here; in the data, active means growth inhibition above about 70%; inactive means the rest.

Take `O=C(Nc1ccccc1)C(=O)C(C(=O)c1ccccc1)C(c1ccccc1)c1ccccc1` (stereo not given): the growth inhibition is 2% (at 1.2 µM); 3% (at 3.7 µM); 3% (at 11.0 µM); 32% (at 33.0 µM); 56% (at 100.0 µM).

`O=C1C2CC[C@@H]3C(=O)C(Cl)(Cl)[C@@H]3CCC2C1(Cl)Cl` (stereo not given in full): the growth inhibition is -21% (at 1.2 µM); 20% (at 3.7 µM); 33% (at 11.0 µM); 51% (at 33.0 µM); 53% (at 100.0 µM).

For the compound `CCc1ccc(NS(=O)(=O)c2ccccc2)c([N+](=O)[O-])c1`, the growth inhibition is 2% (at 1.2 µM); 5% (at 3.7 µM); 15% (at 11.0 µM); 44% (at 33.0 µM); 90% (active) (at 100.0 µM).

For `Cc1ccc2[nH]c3c(C)c4cc[n+](C)cc4c(C)c3c2c1`, the growth inhibition (at 1.2 µM) was 1%; the growth inhibition (at 3.7 µM) was -21%; the growth inhibition (at 11.0 µM) is 22%; the growth inhibition (at 33.0 µM) is 54%; the growth inhibition (at 100.0 µM) was 93% (active).

As to `C=CCC1=C(C)C(OC(=O)/C=C/c2ccccc2)CC1=O` (stereo not given), the growth inhibition (at 1.2 µM) is -9%; the growth inhibition (at 3.7 µM) was 26%; the growth inhibition (at 11.0 µM) is 6%; the growth inhibition (at 33.0 µM) was 6%; the growth inhibition (at 100.0 µM) was 53%.

As for `CSC(=S)N/N=C(\C)c1cccc(C)n1`, the growth inhibition runs as follows: (at 1.2 µM) -3%; (at 3.7 µM) -5%; (at 11.0 µM) -4%; (at 33.0 µM) 57%; (at 100.0 µM) 99% (active).

For the compound `CC(C)NC(=O)OCc1c(COC(=O)NC(C)C)c(-c2ccc(Cl)c(Cl)c2)n2c1CCC2`, the growth inhibition (at 1.2 µM) was -21%; the growth inhibition (at 3.7 µM) was -17%; the growth inhibition (at 11.0 µM) is -1%; the growth inhibition (at 33.0 µM) was 12%; the growth inhibition (at 100.0 µM) is 80% (active).

Take `COCCOC(=O)CCn1cc(F)c(=O)[nH]c1=O`: the growth inhibition runs as follows: (at 1.2 µM) 1%; (at 3.7 µM) 12%; (at 11.0 µM) 36%; (at 33.0 µM) 76% (active); (at 100.0 µM) 88% (active).
